# Shown are actives, neighbours in structure and some others; about 6.7% of the full set was active somewhere.
# Pf Dd2 inh: inhibitors of Plasmodium falciparum Dd2 growth; actives 2.3% (n = 94,000); activity change, % at 10 µM; P. falciparum Dd2 growth, SYBR Green, 72 h; stronger effect = lower value; in the data active = activity change below about -80%
# Tcruzi prolif: T. cruzi proliferation inhibition | T. cruzi beta-gal in NIH3T3, GalScreen luminescence, 90 h | inhibition, % at 8.34 µM | actives 5.9% (n = 77,000);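 active = mean inhibition above about 93%, with at least 55% of replicates each passing it, limit read from the data, passing the limit was not always enough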
# C diff HTS: C. difficile growth inhibition; Clostridium difficile clinical isolate growth, OD600, 24 h; stronger effect = lower value; growth activity, negative = inhibition, % at 16 µg/mL (by protocol); actives 0.25% (n = 86,000);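 active = mean growth activity at or below -80% and every replicate also at or below -80%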;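 also: 0% = DMSO wells and -100% = levofloxacin 16 µg/mL wells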
# * = called active by the depositor; x = no result shown; ! = not active in a repeat.
SMILES,Pf Dd2 inh,Tcruzi prolif,C diff HTS
CNC(=O)C[C@H]1CC[C@@H]2[C@H](COC[C@@H](O)CN2C(=O)Nc2ccc(Cl)c(Cl)c2)O1,-7.6,20.0,-0.1
COc1ccc(S(=O)(=O)N2CC[C@@H]3[C@H]2c2cc(-c4cccc(C#N)c4)ccc2N[C@@H]3CO)cc1,4.9,36.1,-1.6
O=C1CN(Cc2ccc(F)cc2)C[C@@H]2[C@@H](c3ccc(Br)cc3)[C@H](CO)N12,-87.2*,x,3.9
O=C(C[C@@H]1CC[C@@H]2[C@H](COC[C@H](O)CN2C(=O)Nc2ccc(Cl)c(Cl)c2)O1)NC1CCC1,x,-123.3,-101.2*!
C[C@@H]1CN([C@@H](C)CO)C(=O)c2cc(NC(=O)Nc3cccc4ccccc34)ccc2O[C@@H](C)CCCCO[C@H]1CN(C)Cc1ccncc1,0.5,55.3,-3.0
CCCNC(=O)N1CCC2(CC1)CN(Cc1cccc(F)c1)[C@@H](CO)c1[nH]c3cc(OC)ccc3c12,-79.1,x,-2.4
C[C@H](CO)N1C[C@H](C)[C@@H](CN(C)Cc2ccncc2)OCCCC[C@H](C)Oc2ccc(NC(=O)Nc3ccccc3)cc2C1=O,-23.3,34.4,12.6
CNC[C@H]1Oc2ccc(NS(=O)(=O)c3ccc(C)cc3)cc2C(=O)N([C@H](C)CO)C[C@@H]1C,2.6,x,4.0
C[C@@H]1CN([C@@H](C)CO)C(=O)c2cc(N(C)C)ccc2O[C@@H](C)CCCCO[C@@H]1CN(C)Cc1ccncc1,1.7,14.5,2.6
CCC(=O)N[C@H]1C=C[C@H](CC(=O)NCC2CCCCC2)O[C@@H]1CO,-87.8*,-61.6,x
CN(C)C(=O)[C@@H]1[C@@H](CO)[C@@H]2Cn3c(ccc(C4=CCCCC4)c3=O)[C@@H]2N1Cc1ccc2c(c1)OCO2,-10.4,78.2,2.0
Cn1cnc(S(=O)(=O)N2CCCCN3[C@H](CO)[C@H](c4ccc(-c5ccccc5F)cc4)[C@H]3C2)c1,8.8,46.4,-18.1
CN(C)CC(=O)N1CCCCN2[C@H](C1)[C@H](c1ccc(/C=C/c3ccccc3)cc1)[C@@H]2CO,-4.9,74.7,5.9
COc1ccc(S(=O)(=O)Nc2ccc3c(c2)C(=O)N([C@@H](C)CO)C[C@@H](C)[C@H](CN(C)C(=O)NC2CCCCC2)OCCCC[C@@H](C)O3)cc1,-3.8,22.0,5.2
C[C@H](CO)N1C[C@H](C)[C@H](CN(C)S(=O)(=O)c2ccccc2)Oc2c(NC(=O)Nc3cccc4ccccc34)cccc2C1=O,3.5,x,-20.6
CO[C@H]1CN(C)C(=O)c2cc(NC(=O)NC(C)C)ccc2OC[C@H](C)N(C(=O)C2CCC2)C[C@@H]1C,-37.6,-24.2,x
C[C@@H]1CN([C@H](C)CO)C(=O)c2cc(NC(=O)CCCCCC(=O)Nc3ccccc3N)ccc2O[C@@H](C)CCCCO[C@H]1CN(C)Cc1ccc(Cl)c(Cl)c1,-91.4*,x,-0.9
C[C@@H]1CCCCO[C@H](CN(C)Cc2ccc3c(c2)OCO3)[C@H](C)CN([C@H](C)CO)C(=O)c2cc(NS(=O)(=O)c3ccc(Cl)cc3)ccc2O1,-82.8*!,81.0,x
C[C@H]1CN([C@@H](C)CO)C(=O)c2cccc(NS(=O)(=O)c3ccc(F)cc3)c2O[C@H]1CN(C)C(=O)Nc1ccc(C(F)(F)F)cc1,9.5,48.7,16.5
COc1ccc2c3c(n(C)c2c1)[C@@H](CO)NCC31CN(Cc2ccc(-c3ccccn3)cc2)C1,-89.2*,x,10.4
CCC(=O)N[C@@H]1C=C[C@H](CC(=O)NCC2CCCCC2)O[C@@H]1CO,-11.1,82.4,x
O=C(C1CCCC1)N1C[C@@H]2N[C@H](C1)C2c1ccc(-c2ccncc2)cc1 (stereo partly drawn),-1.4,x,-1.8
CC(C)NC(=O)Nc1cccc2c1O[C@@H](CN(C)CC1CCCCC1)[C@H](C)CN([C@@H](C)CO)C2=O,-80.7*,x,-1.4
Cc1cccc(S(=O)(=O)N2C[C@@H]3[C@H](c4ccccc42)[C@@H](CO)N3CC2CCCC2)c1,-64.1,61.1,49.6
C/C=C/c1ccc2c(c1)[C@H]1[C@H](CCN1C(=O)c1cccc(F)c1)[C@H](CO)N2,-92.8*,x,13.2
SMILES,Pf Dd2 inh,Tcruzi prolif,C diff HTS
C[C@H](CO)N1C[C@H](C)[C@H](CN(C)C)Oc2ncc(-c3cc4ccccc4o3)cc2C1=O,0.9,76.8,-5.8
CN(C)C(=O)c1ccc(-c2ccc3c(c2)[C@H]2[C@H](CCN2S(=O)(=O)c2ccccc2)[C@H](CO)N3)cc1,-34.0,29.0,-13.7
CN(C)CC(=O)N[C@@H]1CC[C@@H](CCNC(=O)Nc2ccc(C(F)(F)F)cc2)O[C@H]1CO,-7.4,11.6,-89.1*
O=C(Nc1ccccc1)N1C[C@@H]2N[C@H](C1)C2c1ccc(-c2ccccc2)cc1 (stereo partly drawn),-1.2,x,62.2
COc1cc(CN2CC3(CN(C(=O)Nc4c(C)noc4C)C3)c3c([nH]c4cc(OC)ccc34)[C@@H]2CO)cc(OC)c1,-85.2*,x,-1.4
CC(C)NC(=O)N(C)C[C@H]1Oc2c(NS(=O)(=O)c3ccc(F)cc3)cccc2C(=O)N([C@@H](C)CO)C[C@@H]1C,17.6,x,0.8
C[C@@H]1CCCCO[C@@H](CN(C)Cc2ccncc2)[C@H](C)CN([C@@H](C)CO)C(=O)c2cc(NC(=O)Cc3ccccc3)ccc2O1,-44.2,59.3,2.4
C[C@H]1CN([C@@H](C)CO)C(=O)c2c(c3ccccc3n2C)-c2ccccc2CO[C@H]1CN(C)S(=O)(=O)c1ccc(F)cc1,-87.1*,48.4,x
C[C@@H]1CCCCO[C@H](CN(C)C(=O)Nc2ccccc2)[C@H](C)CN([C@@H](C)CO)C(=O)c2cc(NC(=O)Nc3ccc(C(F)(F)F)cc3)ccc2O1,-38.6,x,6.6
COc1ccc(-c2ccc3c(c2)[C@@H]2[C@@H](CCN2C(=O)Cc2cccnc2)[C@H](CO)N3C)cc1,-2.8,76.3,-4.0
COc1ccc(NC(=O)Nc2ccc3c(c2)C(=O)N([C@H](C)CO)C[C@H](C)[C@H](CN(C)S(=O)(=O)c2ccc(C)cc2)OCCCC[C@@H](C)O3)cc1,-87.9*,-6.7,x
C[C@H](CO)N1C[C@H](C)[C@@H](CN(C)C(=O)Nc2ccc(C(F)(F)F)cc2)Oc2ccc(NC(=O)Nc3ccccc3)cc2CC1=O,-64.2,20.3,14.8
CO[C@H]1CN(C)C(=O)c2cc(NC(=O)Nc3cccc(F)c3)ccc2OC[C@H](C)N(C)C[C@H]1C,-39.8,15.7,-1.2
O=C(NCC[C@H]1CC[C@H](NC(=O)C2CC2)[C@@H](CO)O1)Nc1ccc(C(F)(F)F)cc1,-16.6,-6.5,-99.4*
COc1ccc(S(=O)(=O)N(C)C[C@H]2OCCCC[C@H](C)Oc3ccc(NC(=O)c4ccccc4)cc3C(=O)N([C@@H](C)CO)C[C@H]2C)cc1,-84.8*,59.0,21.1
COc1cc(CN2[C@@H]3CNC[C@H]2C3c2ccc(-c3cccc(C)c3)cc2)cc(OC)c1 (stereo partly drawn),-2.2,x,50.0
N#C[C@@H]1[C@@H](c2ccc(C#Cc3cccnc3)cc2)[C@@H](CO)N1C(=O)C1CC1,15.2,37.1,1.1
COc1ccc(CN(C)C[C@H]2Oc3ccc(NS(=O)(=O)c4ccc(Cl)cc4)cc3C(=O)N([C@H](C)CO)C[C@@H]2C)cc1,6.3,44.5,-1.8
C[C@@H]1CN([C@@H](C)CO)C(=O)c2cccc(NC(=O)Nc3ccc(F)cc3)c2O[C@@H]1CN(C)Cc1ccc(C(=O)Nc2ccccc2N)cc1,-92.2*,x,30.7

# Source: PubChem
